Out of some 340,000 compounds screened, about 3,300 (0.97%) were called active. This is one part of a sample in which actives are shown more often than they occur. Values without a mark were called inactive.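 Rule for the calls: active = mean activation above about 17%, with every replicate also reaching it (limit read from the data, passing the limit was not always enough); inconclusive = only one of the two conditions met; inactive = the rest.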

Drawing on PubChem BioAssay AID493131 (Broad Institute, 2011), this text covers activation for 10 compounds.

The target in this experiment is Protein FosB (Mus musculus) (UniProt P13346). Nature of the experiment: enhancers of mouse delta FosB DNA binding – biochemical, fluorescence polarization, TAMRA-CDK5 oligo, single point, primary screen (AID 493131).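 Note: fluorescence polarization rise as delta FosB binds a TAMRA Cdk5 AP-1 oligo.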 To be noted: purified delta FosB, at 25 µM, stronger effect = higher value.
Protein FosB (Mus musculus), sequence (P13346 whole entry, looked up): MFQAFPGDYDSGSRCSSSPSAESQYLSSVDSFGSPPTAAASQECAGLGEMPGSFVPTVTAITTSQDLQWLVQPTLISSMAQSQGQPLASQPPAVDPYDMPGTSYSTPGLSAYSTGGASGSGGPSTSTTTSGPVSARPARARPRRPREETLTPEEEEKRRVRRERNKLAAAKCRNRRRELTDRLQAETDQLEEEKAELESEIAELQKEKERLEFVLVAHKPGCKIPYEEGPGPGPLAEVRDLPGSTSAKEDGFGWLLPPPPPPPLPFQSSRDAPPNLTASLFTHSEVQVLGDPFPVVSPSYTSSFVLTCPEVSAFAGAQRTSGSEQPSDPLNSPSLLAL
Consider `OC(Cn1c2ccccc2c2ccccc21)C[n+]1ccccc1` (stereo not given), for which the activation was 20.4% (active).

Turning to `CC1([N+](=O)[O-])COP(=O)(Nc2ccc(F)cc2)OC1` (stereo not given), the activation was 2.39%.

With `CCN1CCN(c2nc3c(c(=O)[nH]2)CCC3)CC1`, the activation was -2.7%.

Turning to `Cc1ccc(CN2CCCC(C(=O)c3ccc4c(c3)OCO4)C2)cc1C` (stereo not given), the activation was -3%.

On to `COC(=O)C1=C(c2cccc(OCc3ccccc3)c2)C[C@@H]2CC[C@H]1N2C(=O)NNCc1ccccc1`, for which the activation was -6.41%.

`C=CCN1C(=O)C2(C(C(=O)OCC)=C(N)Oc3c2c(=O)oc2ccccc32)c2ccccc21` (stereo not given): the activation is -8.76%.

`O=C(c1ccccc1)C(O)(CN1CCCCC1)c1ccccc1` (stereo not given): the activation was -1.99%.

Take `N#Cc1ccc(Cn2cc(C(=O)c3ccco3)c3ccccc32)cc1`: the activation is -7.9%.

With `O=c1[nH]c(CN2CC=C(c3ccccc3)CC2)nc2scc(-c3cccs3)c12`, the activation was 35.5% (active).

As for `C[C@@]1([C@@H](NP(=O)(c2ccccc2)c2ccccc2)c2ccccc2)C[C@H]1CCO`, the activation is 0.415%.
